From PubChem BioAssay
Rows were chosen to be rich in hits. Some 3.2% of all compounds tested hit in one or more screens of this group.
A3A deaminase – APOBEC3A ssDNA deaminase inhibitors, primary screen, selectivity assay for APOBEC3G inhibitor project, biochemical, FAM/TAMRA oligo cleavage fluorescence | DNA dC->dU-editing enzyme APOBEC-3A (Homo sapiens), P31941 | recombinant A3A, FAM/TAMRA ssDNA deamination fluorescence | inhibition, % at 20 µM | 0.41% of 330,000 active;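 active means at least 40% inhibition at 20 µM here, with at most 30% in a related deaminase screen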
APOBEC3G inh – APOBEC3G DNA deaminase inhibitors, primary screen, biochemical, fluorescence, single-stranded DNA substrate, uHTS. DNA dC->dU-editing enzyme APOBEC-3G (Homo sapiens), Q9HC16. recombinant A3G, ssDNA deamination FAM/TAMRA fluorescence. inhibition, % at 20 µM. 0.28% of 330,000 active;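 active means inhibition of at least 40% at 20 µM, with no more than 30% in the related APOBEC3A deaminase screen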
AHR act – AHR activators, primary screen, cell-based, luminescence, luciferase reporter, human; Aryl hydrocarbon receptor (Homo sapiens), P35869; AHR-responsive luciferase reporter cells; activation, % at 5 µM; 2.5% of 320,000 active; AID 2796, 2010; in the data active means activation above about 47%
NTR1 agonist – agonists of human NTR1, primary screen, imaging, U2OS cells, beta-arrestin-GFP, high content; NTR1-U2OS beta-arrestin-GFP spot imaging, agonist mode; activation, % at 20 µM; 0.17% of 330,000 active;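 active means activation at or above 40% of the spot to cytoplasm intensity ratio, with at least 20 cells analyzed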
Target sequence (P30989 whole entry, looked up): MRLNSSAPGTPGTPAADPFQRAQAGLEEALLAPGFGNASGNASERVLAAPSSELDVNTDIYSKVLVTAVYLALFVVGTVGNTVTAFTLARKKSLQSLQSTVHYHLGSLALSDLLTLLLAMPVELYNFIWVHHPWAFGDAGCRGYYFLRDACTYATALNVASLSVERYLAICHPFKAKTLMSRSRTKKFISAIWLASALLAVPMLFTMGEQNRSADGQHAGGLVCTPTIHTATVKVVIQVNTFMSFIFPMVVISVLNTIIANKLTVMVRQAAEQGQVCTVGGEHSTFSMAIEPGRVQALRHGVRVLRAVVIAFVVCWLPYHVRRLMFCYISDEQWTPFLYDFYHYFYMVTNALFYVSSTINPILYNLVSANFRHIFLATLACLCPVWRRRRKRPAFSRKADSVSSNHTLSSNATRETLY
A number is an active result; - = inactive; . = no result shown.

SMILES	A3A deaminase	APOBEC3G inh	AHR act	NTR1 agonist
CC1CC(C)CN(c2oc(Cc3ccccc3)nc2C#N)C1 (stereo not drawn)	-	-	-	-
Cc1ccc(S(=O)(=O)N2CCOCC2)cc1C(=O)OCC(=O)NC1CCS(=O)(=O)C1 (stereo not drawn)	-	-	-	-
Cc1ccc(OCCC(=O)Nc2ccc(F)c(Cl)c2)cc1	-	-	-	-
COc1ccc(C)cc1NC(=O)C(NC(=O)c1cc(OC)c(OC)c(OC)c1)C(C)C (stereo not drawn)	-	-	-	-
CC(Sc1nnc(COc2ccc(Cl)cc2)n1Cc1ccco1)C(=O)N1CCNC1=O (stereo not drawn)	-	-	-	-
CCOC(=O)c1cnn(-c2cc(C)c3ccccc3n2)c1N	-	-	53.3	-
COc1ccc(-c2csc3nc(C)nc(N4CCN(c5ccc(C(C)=O)cc5)CC4)c23)cc1OC	-	-	-	-
c1ccc(-n2nnc(-c3nccs3)n2)cc1	-	-	53.7	-
Cc1nn(C)c(C(=O)NNC(=O)NC2CCCCC2)c1Cl	-	-	.	-
CC(=O)NC(Nc1c(C)n(C)n(-c2ccccc2)c1=O)C(Cl)(Cl)Cl (stereo not drawn)	-	-	-	-
C/C(=N\Nc1ccccn1)c1ccc(C(C)C)cc1	-	-	-	-
CCN(CC)S(=O)(=O)c1ccc(C(=O)Nc2cc3oc4ccccc4c3cc2OC)cc1	-	-	51.4	-
COC(=O)c1sc(SC)c(S(=O)(=O)C(C)C)c1N/N=C(\C#N)C(=O)c1ccccc1	-	-	-	-
C=CCn1cc(/C=N/Nc2nc3ccccc3[nH]2)c2ccccc21	-	-	145.7	-
Cc1cc2n(n1)C(c1ccsc1)Nc1ccccc1-2 (stereo not drawn)	-	-	-	-
CCn1c(=NC(=O)c2cccc(N3C(=O)CCC3=O)c2)sc2c(OC)ccc(OC)c21	-	-	-	-
CC(C)CNC(=O)CN(c1cccc(Cl)c1)S(C)(=O)=O	-	-	-	-
O=c1[nH]c(/C=C/c2cccc3ccccc23)nc2ccccc12	-	-	55.8	-
N#CC1=C(N)SC(N)=C(C#N)C1Cc1ccccc1	-	48	-	-
CCCC(=O)Nc1nc(-c2ccccc2)ns1	-	-	69.9	-
CC1C(=O)Nc2ccc(S(=O)(=O)N3CCCCCC3)cc21 (stereo not drawn)	-	-	-	-
COc1cc2c(cc1NC(=O)Nc1ccc(F)cc1)oc1ccccc12	-	-	66	-
COC(=O)c1ccccc1NC(=O)c1cc2sccc2n1C	-	-	65.3	-
Cc1cc(N2CCN(S(=O)(=O)c3ccccc3)CC2)nc2c(C)cccc12	-	-	68	-
Fc1ccc(C2=Nn3c(nnc3-c3n[nH]c4c3CCC4)SC2)cc1	-	-	53.7	-
SMILES	A3A deaminase	APOBEC3G inh	AHR act	NTR1 agonist
O=C(CCn1cccn1)N1CCCC(N2CCN(c3cccc(Cl)c3)CC2)C1 (stereo not drawn)	-	-	.	-
O=c1[nH]c(/C=C/c2ccccc2[N+](=O)[O-])nc2ccccc12	-	-	78.7	-
Cc1nnc(-c2cccc(Br)c2)c2cn(-c3ccccc3)nc12	-	-	48.4	-
Oc1ccc(Cl)cc1-c1cc(-c2ccccc2Cl)[nH]n1	-	-	-	-
CCN(CC)CCn1c(=O)n(-c2ccc(Cl)cc2)c(=O)c2c3c(sc21)CN(C)CC3	-	-	89.8	-
CC(=O)c1csc(COc2ccc(Cl)cc2)n1	-	-	-	-
O=C(Nc1ncc2c(n1)-c1ccccc1CC2)c1cccs1	-	-	63	-
O=C(Cn1nc(C(F)(F)F)c2c1CCCC2)Nc1ccc2c(c1)OCO2	-	-	49.9	-
CCNC(=S)N1N=C2c3ccccc3CCC2C1c1ccc(F)cc1 (stereo not drawn)	-	-	51.4	-
O=c1cc(-c2ccc(F)cc2)oc2ccccc12	-	-	71	-
O=[N+]([O-])c1ccc(Cl)c(/C=N/N2CCN(c3ccccc3)CC2)c1	-	-	58	-
CC(=O)Nc1ccc(/C=N/NC(=O)CNC(=O)c2ccccc2)cc1	-	-	-	-
COc1ccc(OC)c(NC(=O)CSc2nc3nc(C)cc(C)n3n2)c1	-	-	-	-
Cc1cc(Nc2ccccc2)n(-c2ccc(Br)cc2)n1	-	-	-	-
Cc1cccc(C(=O)OCC(=O)NC2CC2)c1O	-	-	-	-
CCOC(CNC(=O)C(=O)Nc1cc2c3c(c1)CCN3C(=O)CC2)OCC	-	-	-	-
Oc1ccc(/C=N/NC(=S)Nc2cccnc2)cc1O	-	-	79	-
O=C(Nc1nc(-c2cccc3ccccc23)cs1)c1cnccn1	-	-	49	-
Cc1ccc(NP(=O)(c2ccc(N(C)C)cc2NC(=O)c2cccs2)N2CCOCC2)cc1 (stereo not drawn)	-	-	59	-
CCNC(=S)Nc1cc2oc3ccccc3c2cc1OC	-	-	70.1	-
COc1ccc(C(CNC(=O)C(=O)Nc2ccc3c(c2)OCCO3)N2CCN(C)CC2)cc1 (stereo not drawn)	-	-	-	-
Cc1ccc(S(=O)(=O)Nc2cc(C(C(=O)OC(C)C)C(=O)C(F)(F)F)c(O)c3ccccc23)c(C)c1 (stereo not drawn)	-	-	48	-
Cc1ccc(NC(=O)Cc2cc(C(=O)O)c3ccccc3n2)c(C)c1	-	-	-	-
CCCn1cc(C(=O)N(C)C2CCCN(Cc3ccccc3F)C2)c(C)n1 (stereo not drawn)	-	-	-	-
c1cc2c3c(cccc3c1)NC1(CCC3(CC1)Nc1cccc4cccc(c14)N3)N2	-	-	49	-
SMILES	A3A deaminase	APOBEC3G inh	AHR act	NTR1 agonist
O=C(c1cn(-c2ccccc2)nc1-c1cccc(Br)c1)N1CCOCC1	-	-	-	-
COc1ccc(-c2sc3cc4c(cc3c2-c2ccc(OCCN3CCOCC3)cc2)OCO4)cc1	-	-	-	-
COc1cc(NC(=O)c2ccc(Cl)cc2)c(OC)cc1Cl	-	-	60.3	-
CC(C)Oc1ccccc1/C=N/Nc1ccccc1[N+](=O)[O-]	-	-	55.4	-
O=C(CN(C(=O)CCC(=O)Nc1ccccn1)c1ccc(F)cc1)NCCc1ccccc1	-	-	-	-
CCN1C(=O)[C@H]2[C@H]3CN=C(SCc4ccc(C)cc4)N3[C@@](C)(C(=O)OC)[C@H]2C1=O	-	-	.	-
O=C(N/N=C/c1sc2ccccc2c1O)c1ccccc1	-	-	73.5	-
COC(=O)c1cc(S(=O)(=O)NCCc2sccc2C)c[nH]1	-	-	-	-
On1c(-c2ccccc2)nc2ccccc21	-	-	-	-
CCSc1ncc(/C=N/Nc2ccc(Cl)cc2)n1C	-	-	103	-
COc1cccc(NC(=O)CN2C(=O)COc3ccc(S(=O)(=O)N4CCC(C)CC4)cc32)c1	-	-	-	-
N=c1oc2ccccc2cc1-c1nc(-c2ccccc2)cs1	-	-	59.2	-
Fc1ccc(-c2csc(/C=C/c3ccc4c(c3)OCO4)n2)cc1	-	-	82	-
Cc1cccc(NC(=O)C(C)Oc2ccc(C)nc2[N+](=O)[O-])c1 (stereo not drawn)	-	-	-	-
COc1cc(NC(=O)CN2C(=O)CSc3ccc(S(=O)(=O)N4CCCC4)cc32)cc(OC)c1	-	-	-	-
